In PubChem BioAssay (NCATS):
Inconclusive results are not listed. Activity calls are given as the source filed them. The call rests on the fitted dose curve; in most records, active means well fitted inhibition curve with a large enough effect; inconclusive means small, poorly fitted or top-dose-only effect, or effect the other way; inactive means flat fitted curve, though single readings scatter.

Experiment: qHTS for Inhibitors of Plasmodium falciparum (CP250) proliferation (AID 504320)
Conditions: P. falciparum CP250 in erythrocytes, SYBR Green DNA, 72 h; series mostly up to 6.7 µM
Description: Plasmodium falciparum is a virulent malarial parasite that kills 1-2 million people worldwide each year. Malaria not only inflicts tremendous suffering and morbidity on the human population, but has dramatically influenced the course of civilization with profound sociological and economic implications (Shah, S. 2010). Transmitted by mosquitoes, the sporozoite form of the parasite enters the blood stream to infect hepatocytes, where they become merozoites that infect red blood cells (erythrocytes). Within erythrocytes, merozoites begin a […] cycle of growth and division, after which the parasite is released to infect new red blood cells. Gametocytes, which form within erythrocytes as well, circulate in the bloodstream and are ingested by the mosquito, thereby completing the life cycle (see CDC website). To profile malarial lines for differential chemical responses and to identify inhibitors of malarial growth, an assay that measures P. falciparum growth and replication within erythrocytes was employed. This assay uses a DNA binding fluorescent dye (SYBR Green) to detect parasite DNA following cell lysis. Because mature erythrocytes lack DNA, only Plasmodium-derived DNA is detected. The P. falciparum line cp250, derived from a malarial isolate from Cambodia, (Mu, J., et al. 2010) was added to the panel of lines, Dd2, HB3, 7G8 and GB4 in this study. Laboratory of Assay Development and Screening Technology [ADST] and NIH Chemical Genomics Center [NCGC] Boston University, Chemistry Department, Center for Chemical Methodology and Library Development [CMLD-BU] NIH National Institute of Allergy and Infectious Diseases [NIAID]
ADST Assay Protocol Summary: The 1536-well SYBR Green viability assay was based on the method of Bennett et al (2004) and described previously in 1536-well format (Yuan J., et al. 2009). For screening 3 ul culture medium was dispensed into 1536 well black clear bottom plates (Aurora Biotechnologies) using a Multidrop Combi (Thermo Fisher Scientific Inc.), 23 nL compounds in DMSO were added by a pin transfer (Cleveland, P.H. and Koutz, P.J, 2005) using a pin tool-based delivery system (Kalypsys), and 5 ul of erythrocytes infected with P. falciparum one of five lines (cp250, Dd2, HB3, 7G8 or GB4, 0.3% parasitemia, 2.5% hematocrit final concentration) were added. The plates were incubated at 37C in a humidified incubator in 5% CO2 for 72 h, and 2 ul lysis buffer (20 mM Tris HCl, 10 mM EDTA, 0.16% saponin, 1.6% triton X, 10X SYBR Green I (supplied as 10,000X final concentration by Invitrogen) was added to each well. The plates were mixed for 25 sec with gentle shaking and incubated overnight at room temperature in the dark. The following morning, fluorescence intensity at 485(14) nm excitation and 535(25) nm emission wavelengths was measured on an EnVision (Perkin Elmer) plate reader. Plate reads were normalized relative to the control inhibitor (0.29 uM artemisinin) and vehicle (DMSO) wells present on each plate and then corrected by an algorithm using vehicle-only control plates at the beginning and end of the compound plate stack. References Shah, S. (2010). The Fever: how malaria has ruled humankind for 500,000 years. New York, Sarah Crichton Books. CDC web site, http://www.cdc.gov/malaria/about/biology/index.html Mu, J., Myers, R.A., Jiang, H., Liu, S., Ricklefs, S., Waisberg, M., Chotivanich, K., Wilairatana, P., Krudsood, S., White, N.J., et Plasmodium falciparum genome-wide scans for positive selection, recombination hot spots and resistance to antimalarial drugs Nature Genetics 2010, 42, pp 268-271 Bennett TN, Paguio, M., Gligorijevic, B., Seudieu, C., Kosar, A. D., Davidson, E., and Roepe, P. D. Novel, rapid, and inexpensive cell-based quantification of antimalarial drug efficacy Antimicrobial Agents Chemother. 2004, 48(5): pp 1807-10 Yuan J, Johnson RL, Huang RL, Wichterman J, Jiang HY, Hayton K, Fidock DA, Wellems TE, Inglese J, Austin CP, Su XZ. […]

Potency, inactive:
CC1(OC(=O)C2CCCC2)C(=O)C=C2C=C(c3ccsc3)N(c3cccc(C#N)c3)C=C2C1=O (stereo not given)
C=C(CCN1C=C(C(=O)OCC)C(c2ccccc2)NC1=O)c1ccccc1 (stereo not given)
COc1cccc([C@H]2Oc3ccc(OC)cc3C(=NOCC[C@@H]3C=C[C@H](OC(C)=O)[C@@H](COC(C)=O)O3)[C@H]2O)c1
C[C@H]1[C@H](O)[C@@H](N=[N+]=[N-])CCO[C@H]1c1ccccc1
COC(=O)C1=C(C(=O)OC)[C@@H]2N(Cc3ccccc3)c3ccccc3[C@@]23C[C@@H](C(=O)OC)N(C(=O)c2cccs2)C3=N1
CC[C@@H](c1ccccc1)n1c(=O)n2n(c1=O)[C@H]1[C@H](O)[C@@H]3O[C@H]3C(=NOCc3ccccc3)[C@H]1CC2
O=C1N(Cc2ccc(Br)cc2)c2cccc(Br)c2[C@@]12O[C@H](COc1ccccc1)CC1=CCCC12 (stereo not given in full)
CCCCC1=CC2=C(c3ccco3)C(=O)C(C)(OC(=O)c3ccc(OC)cc3)C(=O)C2=CN1CCN1CCOCC1 (stereo not given)
CC(=O)OC[C@H]1O[C@H](CC=NOC[C@@H](C)[C@H](OCc2ccccc2)C(C)C)C=C[C@@H]1OC(C)=O
COC(=O)[C@@H]1CC[C@H](C)[C@@H](c2ccc(C)cc2)N1C(=O)c1ccc(C=NO[C@H](C)c2cn([C@@H]3COC[C@@H]3O)nn2)cc1
O=C1Nc2cccc(Br)c2[C@@]12O[C@H](COc1ccccc1)CC1=CCCC12 (stereo not given in full)
COC(=O)CCCC1=CC2=C(c3ccccc3)C(=O)C(C)(OC(=O)C3CCCC3)C(=O)C2=CN1Cc1ccc(OC)cc1 (stereo not given)
COC(=O)c1nnc(N[C@@H](Cc2c[nH]c3ccccc23)C(=O)OC)nc1C(=O)OC
O=C(N[C@H](c1ccccc1)C1CCCC=C1c1ccccc1)C(F)(F)F (stereo not given in full)
COC(=O)C1=C(C(=O)OC)[C@@H]2Nc3ccccc3[C@@]23C[C@@H](C(=O)OC)N(C(=O)N2CCNC2=O)C3=N1
COC(=O)C(C(C)=O)[C@@H](NC(=O)NCc1ccccc1)c1ccccc1 (stereo not given in full)
CCCNC(=O)OC[C@H]1O[C@H](CCON=C(C)CCC(=O)OC[C@H]2O[C@H](C#Cc3ccccc3)C=C[C@H]2Oc2ccc(C)cc2)C=C[C@H]1Oc1ccc(OC)cc1
COC(=O)CCC(=O)OC1(C)C(=O)C2=COC(c3ccc(OC)cc3)=CC2=C(Br)C1=O (stereo not given)
N#CCCN(CC#Cc1ccccc1)OCc1ccccc1
O=C1[C@H]2[C@@H]3[C@@H](O)[C@H](O)CC(=NOCc4ccccc4)[C@@H]3CC[C@H]2C(=O)N1Cc1ccc2c(c1)OCO2
COCC=CC1=CC2=CC(=O)C(C)(OC(=O)c3cnc4ccccc4n3)C(=O)C2=CN1CC1CC1 (stereo not given)
COC(=O)C(C(C)=O)C1c2ccccc2C=C(C)N1C(=O)OC (stereo not given)
CCOC(=O)N1C2=NC(C(=O)OC)=C(C(=O)OC)[C@@H]3N(C)c4ccccc4[C@]23C[C@H]1C(=O)OC
CC(CCN1CCCc2nc(C)c(C)cc21)=NO[C@@H](C)c1cc(-c2c(C)cc(C)cc2C)no1
COc1ccc2c(c1)O[C@H](c1ccc3c(c1)OCO3)[C@@H](OC(=O)Nc1cc(OC)c(OC)c(OC)c1)C2=O
COC1=C(C(=O)c2ccccc2)C(=O)[C@@]2(CC=C(C)C)CC(C#N)C[C@@]1(CC=C(C)C)C2=O (stereo not given in full)
COC(=O)c1ccc(CN2C(=O)[C@]3(OCCC=C[C@@H]3C)c3c(Br)cccc32)cc1
CCN1C(=O)NC(c2cccc(F)c2)C(C(C)=O)=C1C (stereo not given)
COC(=O)N[C@@H](CCc1ccccc1)[C@]1(C(=O)OC)CCCC1=O
CC1(OC(=O)c2cnc3ccccc3n2)C(=O)C=C2C=C(C3CC3)OC=C2C1=O (stereo not given)
COC(=O)C(C(=O)OC)[C@@H]1O[C@@]23COCC[C@]2(C)[C@@H]3c2ccccc21
COC(=O)CCCC1=CC2=CC(=O)C(C)(OC(=O)c3cccs3)C(=O)C2=CN1C1CCCCC1 (stereo not given)
COC(=O)C1=C(C(=O)OC)[C@@H]2N(C)c3ccc(OC)cc3[C@@]23C[C@@H](C(=O)OC)N(C(=O)N2CCNC2=O)C3=N1
COCCN1C(=O)C2=C(C1=O)C1N(C)c3ccccc3[C@@]13C[C@@H](CO)N(C(C)=O)C3=N2 (stereo not given in full)
CCCCCCCC1Cc2ccccc2C(C(C(=O)OC)C(=O)OC)N1C(=O)OC (stereo not given)
C=CCCCC=C(C)[C@H](OCc1ccc(OC)cc1)[C@H](CCC=C(C)C(N)=O)OC
COc1cccc([C@@H]2Oc3ccc(OC)cc3C(=O)[C@@H]2OC(=O)N[C@H]2CCCc3ccccc32)c1
CCCCc1cc2c(cn1)=C(OC(=O)c1cccs1)C(C)(OC(=O)CC)C(=O)C=2 (stereo not given)
COC(=O)N[C@@H](c1ccc2ccccc2c1)C(C(C)=O)C(=O)OC (stereo not given in full)
COC(=O)NCC=Cc1nc(CCCO)co1
